About 2,000 (36%) of roughly 5,500 compounds were called active. Another 18% or so got no clear call; they are omitted. Rule as the data show it: active = normalized growth mostly below about 0.91 (no sharp cut-off); inconclusive = no clear call, values can overlap the other calls; inactive = mostly above about 0.92. The list shows a part of the results.
Assay: chemical genetic growth profiling, strain panel (AID 1159580);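 also: tested at 20 µM; growth read once vehicle control cultures reached saturation at 30 °C; 1 = growth at the plate median or of vehicle wells; lower values mean less growth of the strain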
Conditions: growth OD

Measured: normalized growth

COc1ccccc1OCCNCC(O)COc1cccc2[nH]c3ccccc3c12 (stereo unspecified)
inactive: S. cerevisiae deletion strains, locus YKL009W, strain mrt4, active compounds read low 1.01 | S. cerevisiae deletion strains, locus YKL068W, active compounds read low 1.01 | S. cerevisiae deletion strains, locus YKL085W, strain MDH1 (second series), active compounds read low 1.01 | S. cerevisiae deletion strains, locus YKL085W, strain MDH1, active compounds read low 1.01 | S. cerevisiae deletion strains, locus YKL160W, strain elf1, active compounds read low 1.01 | S. cerevisiae deletion strains, locus YKL190W, strain CNB1, active compounds read low 0.997 | S. cerevisiae deletion strains, locus YKR001C, strain vps1, active compounds read low 1.05 | S. cerevisiae deletion strains, locus YKR026C, strain gcn3, active compounds read low 1.02 | S. cerevisiae deletion strains, locus YKR091W, strain srl3, active compounds read low 1.01 | S. cerevisiae deletion strains, locus YLL001W, strain dnm1, active compounds read low 1.01 | S. cerevisiae deletion strains, locus YLL026W, active compounds read low 1.02 | S. cerevisiae deletion strains, locus YLL041C, strain sdh2, active compounds read low 1.01 | S. cerevisiae deletion strains, locus YLR027C, strain aat2, active compounds read low 1.01 | S. cerevisiae deletion strains, locus YLR039C, strain RIC1, active compounds read low 1.09 | S. cerevisiae deletion strains, locus YLR058C, strain SHM2, active compounds read low 1 | S. cerevisiae deletion strains, locus YLR102C, strain apc9, active compounds read low 1 | S. cerevisiae deletion strains, locus YLR113W, strain HOG1, active compounds read low 0.987 | S. cerevisiae deletion strains, locus YLR221C, strain rsa3, active compounds read low 1.01 | S. cerevisiae deletion strains, locus YLR258W, strain gsy2, active compounds read low 1.02 | S. cerevisiae deletion strains, locus YLR262C, strain YPT6 (second series), active compounds read low 1.05 | S. cerevisiae deletion strains, locus YLR262C, strain YPT6, active compounds read low 1.06 | S. cerevisiae deletion strains, locus YLR268W, strain sec22, active compounds read low 1.01 | S. cerevisiae deletion strains, locus YLR320W, strain mms22, active compounds read low 1.02 | S. cerevisiae deletion strains, locus YLR330W, strain CHS5, active compounds read low 1.01 | S. cerevisiae deletion strains, locus YLR342W, strain FKS1 (second series), active compounds read low 0.993 | S. cerevisiae deletion strains, locus YLR342W, strain FKS1, active compounds read low 1.01 | S. cerevisiae deletion strains, locus YLR357W, strain rsc2, active compounds read low 1 | S. cerevisiae deletion strains, locus YLR370C, strain arc18, active compounds read low 1.01 | S. cerevisiae deletion strains, locus YLR371W, strain rom2, active compounds read low 1.01 | S. cerevisiae deletion strains, locus YLR384C, strain iki3, active compounds read low 1.03 | S. cerevisiae deletion strains, locus YLR418C, strain cdc73, active compounds read low 0.999 | S. cerevisiae deletion strains, locus YML016C, strain PPZ1, active compounds read low 1.01 | S. cerevisiae deletion strains, locus YML032C, strain rad52, active compounds read low 1.02 | S. cerevisiae deletion strains, locus YML120C, strain ndi1, active compounds read low 1.01 | S. cerevisiae deletion strains, locus YML124C, strain tub3, active compounds read low 1.02 | S. cerevisiae deletion strains, locus YMR058W, strain fet3, active compounds read low 1.03 | S. cerevisiae deletion strains, locus YMR078C, strain ctf18, active compounds read low 1.02 | S. cerevisiae deletion strains, locus YMR125W, strain sto1, active compounds read low 1.01 | S. cerevisiae deletion strains, locus YMR129W, active compounds read low 1.01 | S. cerevisiae deletion strains, locus YMR205C, strain PFK2, active compounds read low 1.04 | S. cerevisiae deletion strains, locus YMR223W, strain ubp8, active compounds read low 1 | S. cerevisiae deletion strains, locus YMR231W, strain pep5, active compounds read low 1.01 | S. cerevisiae deletion strains, locus YMR263W, strain SAP30, active compounds read low 0.979 | S. cerevisiae deletion strains, locus YMR307W, strain GAS1, active compounds read low 0.972 | S. cerevisiae deletion strains, locus YNL067W, strain RPL9B, active compounds read low 0.962 | S. cerevisiae deletion strains, locus YNL071W, strain lat1, active compounds read low 0.996 | S. cerevisiae deletion strains, locus YNL128W, strain TEP1, active compounds read low 1 | S. cerevisiae deletion strains, locus YNL153C, strain GIM3, active compounds read low 1 | S. cerevisiae deletion strains, locus YNL183C, strain NPR1, active compounds read low 0.962 | S. cerevisiae deletion strains, locus YNL209W, strain ssb2, active compounds read low 1.02 | S. cerevisiae deletion strains, locus YNL233W, strain BNI4, active compounds read low 1 | S. cerevisiae deletion strains, locus YNL248C, strain rpa49, active compounds read low 1.02 | S. cerevisiae deletion strains, locus YNL250W, strain rad50, active compounds read low 1 | S. cerevisiae deletion strains, locus YNL271C, strain bni1, active compounds read low 1.02 | S. cerevisiae deletion strains, locus YNL298W, strain CLA4, active compounds read low 1.03 | S. cerevisiae deletion strains, locus YNL307C, strain MCK1, active compounds read low 1.01 | S. cerevisiae deletion strains, locus YNL322C, strain KRE1 (second series), active compounds read low 0.989 | S. cerevisiae deletion strains, locus YNL322C, strain KRE1, active compounds read low 1 | S. cerevisiae deletion strains, locus YNR049C, strain mso1, active compounds read low 1.01 | S. cerevisiae deletion strains, locus YNR052C, strain pop2, active compounds read low 1.01 | S. cerevisiae deletion strains, locus YOL006C, strain TOP1, active compounds read low 1 | S. cerevisiae deletion strains, locus YOL012C, strain htz1 0.91 | S. cerevisiae deletion strains, locus YOL147C, strain pex11, active compounds read low 1.01 | S. cerevisiae deletion strains, locus YOR001W, strain rrp6, active compounds read low 1.01 | S. cerevisiae deletion strains, locus YOR061W, strain CKA2, active compounds read low 1.01 | S. cerevisiae deletion strains, locus YOR069W, strain VPS5, active compounds read low 0.997 | S. cerevisiae deletion strains, locus YOR070C, strain gyp1, active compounds read low 1 | S. cerevisiae deletion strains, locus YOR080W, strain dia2, active compounds read low 1 | S. cerevisiae deletion strains, locus YOR083W, strain WHI5, active compounds read low 1 | S. cerevisiae deletion strains, locus YOR106W, strain vam3, active compounds read low 1.02 | S. cerevisiae deletion strains, locus YOR136W, strain idh2, active compounds read low 1.02 | S. cerevisiae deletion strains, locus YOR144C, strain elg1, active compounds read low 1.02 | S. cerevisiae deletion strains, locus YOR184W, strain ser1, active compounds read low 0.999 | S. cerevisiae deletion strains, locus YOR231W, strain MKK1, active compounds read low 0.999 | S. cerevisiae deletion strains, locus YOR265W, strain rbl2, active compounds read low 0.996 | S. cerevisiae deletion strains, locus YOR270C, strain vph1, active compounds read low 1.03 | S. cerevisiae deletion strains, locus YOR290C, strain snf2, active compounds read low 1.01 | S. cerevisiae deletion strains, locus YOR316C, strain cot1, active compounds read low 1.02 | S. cerevisiae deletion strains, locus YPL051W, strain arl3, active compounds read low 1.01 | S. cerevisiae deletion strains, locus YPL055C, strain LGE1, active compounds read low 1.01 | S. cerevisiae deletion strains, locus YPL078C, strain atp4, active compounds read low 1.03 | S. cerevisiae deletion strains, locus YPL106C, strain sse1, active compounds read low 1.02 | S. cerevisiae deletion strains, locus YPL240C, strain hsp82, active compounds read low 1.01 | S. cerevisiae deletion strains, locus YPL241C, strain CIN2, active compounds read low 0.996 | S. cerevisiae deletion strains, locus YPL256C, strain CLN2, active compounds read low 0.994 | S. cerevisiae deletion strains, locus YPR119W, strain clb2, active compounds read low 1.02 | S. cerevisiae deletion strains, locus YPR141C, strain kar3, active compounds read low 1.03 | S. cerevisiae deletion strains, locus YPR163C, strain tif3, active compounds read low 1.02 | S. cerevisiae deletion strains, locus YPR167C, strain met16, active compounds read low 1.02 | S. cerevisiae deletion strains, strain wtn01, active compounds read low 1.01 | S. cerevisiae strains, strain wild type, active compounds read low 0.984

Source: PubChem BioAssay AID1159580 (chemical genetic matrix, 2015)
